Assay results: PubChem BioAssay AID1645855 (Buhrlage Lab, Dana-Farber Cancer Institute and Novartis …, 2021)
Screen size: about 47,000 compounds; about 3,100 (6.6%) were called active. Cut-off read from the data, not from the text of the source: active = inhibition above about 30%; inactive = the rest. The sample as a whole holds a higher share of actives than the screen did.

target: Ubiquitin carboxyl-terminal hydrolase 17-like protein 5 (Homo sapiens) (UniProt A8MUK1); test: blocks human USP17 ubiquitin-rhodamine cleavage (AID 1645855); settings: purified USP17, Ub-rhodamine cleavage fluorescence, 3 h; at 50 µM; active compounds read high
Sequence (A8MUK1 whole entry, looked up): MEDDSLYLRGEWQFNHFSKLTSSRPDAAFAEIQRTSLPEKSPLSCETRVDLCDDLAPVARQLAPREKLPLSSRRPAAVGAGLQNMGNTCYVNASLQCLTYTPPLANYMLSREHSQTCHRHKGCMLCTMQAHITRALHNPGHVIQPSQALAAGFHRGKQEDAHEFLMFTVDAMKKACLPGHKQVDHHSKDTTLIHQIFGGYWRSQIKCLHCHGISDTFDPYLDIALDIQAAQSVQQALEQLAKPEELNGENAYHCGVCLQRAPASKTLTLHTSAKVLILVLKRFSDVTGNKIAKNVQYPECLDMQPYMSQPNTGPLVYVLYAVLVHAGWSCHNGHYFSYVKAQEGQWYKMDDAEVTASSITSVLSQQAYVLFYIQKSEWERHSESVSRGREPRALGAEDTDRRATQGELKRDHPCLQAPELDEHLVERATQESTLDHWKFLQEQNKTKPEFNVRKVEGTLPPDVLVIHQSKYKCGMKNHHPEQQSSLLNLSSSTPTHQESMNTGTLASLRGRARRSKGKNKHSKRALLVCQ

inhibition, inactive:
COc1ccc(NS(=O)(=O)c2cc(NC(=O)COc3ccccc3F)ccc2OC)cc1 6.42%
Cn1cc(CN2CCC3(CC2)Nc2cc(Cl)ccc2C2=NCCN23)cn1 -4.3%
Cc1nc2cc(C(=O)NCc3ccccn3)ccc2n1-c1cccc(F)c1 0.0347%
Cc1cnc(N2CC[C@@H]3[C@@H](CO[C@@H]3CNS(C)(=O)=O)C2)nc1 -4.98%
Cc1ccc(Cn2cc(-c3noc(-c4ccc[nH]4)n3)nn2)cc1 0.022%
CCc1nc(=O)c2ccccc2n1C1=CCN(Cc2cn(C)nc2C)CC1 4.86%
Cc1cc(=O)n(CC(=O)Nc2ccc(F)cc2C)c(N2CCCC2)n1 16.9%
CCN1CCC2(CC1)OC(=O)C(C)=C2C(=O)Nc1cc(C)ccc1C -4.59%
CCc1cccc(C)c1NC(=O)Cn1nc2ccc(C(=O)NCc3ccccc3)cn2c1=O 16.4%
Cc1cnc2nc3c(cc2c1)CN(S(=O)(=O)c1cccc2cccnc12)CC3 -136%
O=C(COC(=O)C1CCN(S(=O)(=O)c2c(Cl)cccc2Cl)CC1)Nc1ccc2c(c1)CCC2 0.533%
CCC(CC)C(=O)N1CCC(c2nc3c(nnn3Cc3ccccc3)c(=O)[nH]2)CC1 14.7%
Cc1nn(C)c(C)c1CN(C(=O)Cn1cc(C(C)C)nn1)C1CC1 -1.87%
Cc1ccccc1Nc1nc(N)nc(CN2CCCC2c2cccn2C)n1 (stereo unspecified) -130%
O=S(=O)(NCc1nc2cccnc2n1C1CC1)c1ccccc1F 9.68%
COc1cc(O)sc1C=Nc1ccc(Oc2ccccc2)cc1 9.93%
O=C(Nc1ccc(F)cc1)C1CCCN(C(=O)c2cc(-c3ccccn3)n[nH]2)C1 (stereo unspecified) -40%
O=C(Nc1cc(-c2ccccc2)nn1C1CCS(=O)(=O)C1)c1ccccc1F (stereo unspecified) -23.8%
CCOC(=O)c1c(S(=O)(=O)NCC(=O)Nc2ccc(C)cc2)c(C)n(C)c1C -20.2%
Cc1noc(-c2cccn(Cc3cc(F)ccc3F)c2=O)n1 5.57%
CC1(C)Cc2cccc(OCC(=O)NCC(F)(F)F)c2O1 4.4%
Cc1nn(-c2ccc(F)cc2F)c2c1C(C(=O)c1ccc3c(c1)OCO3)CC(=O)N2 (stereo unspecified) 9.19%
COCCn1c(=O)[nH]c2cc(C(=O)NCc3ccc(Cl)cc3)ccc2c1=O 0.361%
O=CN1c2ccccc2NC(=O)CC1c1ccccc1 (stereo unspecified) -3.98%
Cc1nnc2n1CC(c1cccc(NC(=O)Cn3ccnc3C(C)C)c1)CC2 (stereo unspecified) 3.88%
CC(C)c1ccc(OCC(=O)NCc2nnnn2-c2ccc(Cl)cc2)cc1 11.8%
C=C1CCC2[C@](C)(CCC[C@]2(C)C(=O)OC)[C@H]1CCc1ccoc1CNCC(=O)O (stereo partly specified) 28%
COCCCn1c(=O)c2ccccc2n(Cc2nc(-c3ccccc3)no2)c1=O -3.49%
Cc1noc2nc(C3CC3)cc(C(=O)Nc3nc4ccccc4s3)c12 -4.21%
Cc1c(C(=O)NC2CCCCC2)oc2ccccc12 0.0641%
CC1CCN(c2ncc3c(n2)CCC(C(=O)NC(C)c2cccnc2)C3)CC1 (stereo unspecified) -33.2%
O=C(Cn1cnc2c(sc3ccccc32)c1=O)Nc1ccc2c(c1)OCCO2 23.3%
CC1CCc2c(cnc3c(C(=O)NCCc4ccccc4)cnn23)C1 (stereo unspecified) -1.68%
COc1ccccc1N1CCN(C(=O)CSc2cc(=O)n(C)c3cc(Cl)ccc23)CC1 -7.92%
CN1CC(c2ncn[nH]2)c2cc(C(=O)NCc3cccc(F)c3)ccc21 (stereo unspecified) 8.47%
CN1CCCN(c2nc(-c3cccnc3)nc3ccccc23)CC1 -19%
C=CCn1c(N2CCC(C(=O)NCC(C)O)CC2)nc2ccccc21 (stereo unspecified) 9.39%
O=S(=O)(Cc1ccccc1)N1CC2(CCN(CC3CCCC3)CC2)C1 0.208%
Cc1ccc(NS(=O)(=O)c2cc(C(=O)NCc3cccnc3)ccc2Cl)cc1 6.21%
CSc1cccc(NC(=O)COc2ccc(C(=O)c3ccccc3)cc2)c1 12.9%
O=c1c2[nH]c3ccc(F)cc3c2ncn1CCN1CCCC1 6.33%
Cc1ccc(CNC(=O)c2ccc(-c3cccnc3)nc2)cc1 9.44%
O=C1N[C@H]2OCCC[C@H]2[C@H](c2ccccc2C(=O)O)N1 -6.46%
CCc1cc(=O)n(CC(=O)NCc2ccccc2)c(N2CCOCC2)n1 -0.113%
CNC(=O)[C@@]12CCC3(CCN(C(=O)c4cc(C)on4)CC3)[C@@H]1CN(C)C2 3.02%

inhibition, active:
O=C(NC1CC1)c1nc(-c2ccc(-n3cccc3)cc2)no1 43.1%
COc1ccc(N(Cc2cc(=O)[nH]c3ccccc23)C(=O)c2ccc(Cl)cc2)cc1 39.6%
Clc1ccc2ncnc(NC3CCCCC3)c2c1 39.8%
Cc1nn(-c2ccc(F)cc2F)c2c1C(C(=O)c1cc3ccccc3o1)CC(=O)N2 (stereo unspecified) 31.3%
Cc1sc(NC(=O)c2ccc(S(=O)(=O)N(C)CC3CCCO3)cc2)c(C(N)=O)c1C (stereo unspecified) 40.5%
Cc1ccc2sc(NC(=O)NC(=O)c3c(Cl)cccc3Cl)nc2c1 36.4%
CC(=O)N1CCc2cc(C(O)CN3CCN(c4ccccc4)CC3)ccc21 (stereo unspecified) 47.6%
C=C(NC(=O)C(=C)NC(=O)c1csc(C2=N[C@@H]3c4csc(n4)[C@H]4NC(=O)c5csc(n5)[C@H]([C@](C)(O)[C@@H](C)O)NC(=O)C5CSC(=N5)/C(=C/C)NC(=O)C([C@@H](C)O)NC(=O)c5csc(n5)[C@]3(CC2)NC(=O)[C@H](C)NC(=O)C(=C)NC(=O)[C@H](C)NC(=O)C([C@@H](C)CC)NC2C=Cc3c(C(C)O)cc(nc3[C@H]2O)C(=O)OC4C)n1)C(N)=O (stereo partly specified) 53.2%
CC(CCc1ccccc1)NC(=O)c1cc2cc(Oc3ccccc3)ccc2[nH]1 (stereo unspecified) 32.3%
O=C(Cc1ccccc1)Nc1ccc(-c2nc3cnccc3o2)c(O)c1 63.3%
O=C(Nc1nc(-c2ccc3c(c2)CCN3C(=O)c2ccccc2F)cs1)c1cccnc1 77.7%
